Screens: PubChem, National Center for Advancing Translational Sciences (NCATS)
ELG1 genotoxic: qHTS screen for small molecules that induce genotoxicity in human embryonic kidney (HEK293T) cells expressing luciferase-tagged ELG1 | HEK293T ELG1-luciferase reporter, luminescence, 16 h | actives 1.3% (n = 330,000) | Potency, µM (series often up to 46 µM), actives largely listed as activators; note: nearly all actives have a fitted effect of over 60% in size
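HEK293T cells expressing luciferase-tagged ELG1 were treated with compound or DMSO for 16 hr at 37°C. Luciferase activity was then read after 30 min with ONE-Glo at room temperature; rising signal flags genetic stress.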
SMN2 splice enh: qHTS Assay for Enhancers of SMN2 Splice Variant Expression | AID 1458, 2008 | HEK293 SMN2-luciferase splicing reporter, luminescence, 30-36 h | actives 2.8% (n = 210,000) | Potency, µM (highest dose often 46.1 µM), hits mostly activators; note: nearly all actives have a fitted effect of over 55% in size
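HEK293 cells carry an SMN2 minigene-luciferase reporter in which exon 7 inclusion puts luciferase in frame. Cells were seeded at 2000 cells/well, attached for 10-12 hours, then exposed to compounds for 30-36 hours at 37C before ONE-Glo luminescence.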
Rab9 prom act: qHTS Assay for Rab9 Promoter Activators; Huh7 Rab9 promoter-luciferase reporter, luminescence, 24 h; actives 2.8% (n = 320,000); Potency, µM (titrated, usually from 9.22 µM), actives largely listed as activators; AID 485297, 2010; note: nearly all actives have a fitted effect of over 60% in size
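Steps: seed 1500 Huh7 Rab9-luc cells per well, rest 2 h at 37 °C; add compound in DMSO; incubate 24 h; add luciferase reagent, 10 min ambient; read luminescence.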
NPC1 prom act: qHTS Assay for NPC1 Promoter Activators; Huh7 NPC1 promoter luciferase reporter, 24 h; Potency, µM (titrated, usually from 9.22 µM), hits mostly activators; actives 2.4% (n = 320,000); AID 485313, 2010; note: nearly all actives have a fitted effect of over 60% in size
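Cells: Huh7 expressing luciferase under the NPC1 promoter, 1500/well. Seeded 2 h, compound added, incubated 24 h at 37 °C. Luciferase reagent, 10 min ambient, then luminescence.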
FLuc modulator: qHTS profiling assay for firefly luciferase inhibitor/activator using purifed enzyme and Km concentrations of substrates (counterscreen for miR-21 project). purified FLuc, Km substrates, luminescence inhibition. Luciferin 4-monooxygenase (Photinus pyralis), P08659. Potency, µM (doses to about 57.5 µM), actives largely listed as inhibitors. actives 6.9% (n = 360,000); note: nearly all actives have a fitted effect of over 55% in size
Target sequence (P08659 whole entry, looked up): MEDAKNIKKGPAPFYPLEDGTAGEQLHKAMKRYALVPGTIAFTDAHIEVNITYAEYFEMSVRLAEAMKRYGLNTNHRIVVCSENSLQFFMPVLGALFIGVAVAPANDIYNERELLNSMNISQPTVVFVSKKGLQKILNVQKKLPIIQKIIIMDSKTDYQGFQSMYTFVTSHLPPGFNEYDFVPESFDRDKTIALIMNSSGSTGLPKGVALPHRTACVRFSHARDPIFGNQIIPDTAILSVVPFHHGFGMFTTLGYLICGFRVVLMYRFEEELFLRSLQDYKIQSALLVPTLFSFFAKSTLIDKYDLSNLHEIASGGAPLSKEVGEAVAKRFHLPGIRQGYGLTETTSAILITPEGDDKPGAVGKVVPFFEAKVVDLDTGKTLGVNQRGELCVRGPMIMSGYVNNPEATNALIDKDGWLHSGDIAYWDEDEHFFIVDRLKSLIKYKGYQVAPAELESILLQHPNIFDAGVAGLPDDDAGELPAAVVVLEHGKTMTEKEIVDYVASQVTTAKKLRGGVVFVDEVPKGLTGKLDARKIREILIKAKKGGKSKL
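Purified P. pyralis luciferase (10nM final) with 10uM D-luciferin and 10uM ATP (Km levels) in 50mM Tris acetate pH 7.5, 10mM Mg acetate, 0.01% Tween-20, 0.05% BSA; qHTS 6-point titration, ~60 µM downward; luminescence read.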
Of the large screens only hits and unclear results are named; the others gave an inactive call. Shown are actives, neighbours in structure and some others; about 7.4% of the full set was active somewhere. Calls come from the whole dose curve; as a rule, active = well fitted curve in the direction sought with a large enough effect; inconclusive = small, poorly fitted or top-dose-only effect, or another doubt; inactive = no such curve, though single readings can be large; an effect the other way counts as inactive or inconclusive.

CN(C)CCNC(=S)Nc1ccc(-c2nc3ccccc3[nH]2)cc1	SMN2 splice enh 11µM, Rab9 prom act 1.6µM, NPC1 prom act 2.2µM, FLuc modulator 9.5µM
NC(=O)N/N=C/c1cn(-c2ccccc2)nc1-c1ccccc1	ELG1 genotoxic inconclusive, SMN2 splice enh inconclusive, FLuc modulator 6.75µM
CCC(=O)OC1=CN(Cc2ccccc2)S(=O)(=O)c2ccccc21	none (no result: ELG1 genotoxic, SMN2 splice enh, Rab9 prom act, NPC1 prom act)
O=C(/C=C/c1ccccc1)NNC1=NS(=O)(=O)c2ccccc21	FLuc modulator 24µM (no result: SMN2 splice enh)
Cc1nc(/C(N)=N/OC(=O)c2ccc(Cl)cc2)c(C(F)(F)F)o1	FLuc modulator 7.57µM (no result: SMN2 splice enh)
CCOC(=O)c1sc(NC(=O)CSc2nccn2C)nc1C	ELG1 genotoxic 20.6µM, Rab9 prom act inconclusive, NPC1 prom act inconclusive, FLuc modulator inconclusive (no result: SMN2 splice enh)
CC1CCCN(C(=O)COc2ccc(-c3ccccc3)cc2)C1 (stereo unspecified)	FLuc modulator inconclusive
COC(=O)c1ccc(NC(=S)N2CCCC2)cc1	none
Cc1ccc(N/C=C/C(=O)c2ccco2)c(O)c1	ELG1 genotoxic 3.7µM, Rab9 prom act 1.8µM, NPC1 prom act 3.2µM, FLuc modulator 0.76µM (no result: SMN2 splice enh)
COc1ccc(CCC2(C)NC(=O)N(C(C)C(=O)Nc3ccccc3F)C2=O)cc1 (stereo unspecified)	none (no result: SMN2 splice enh)
CC(C(Sc1ccccc1N)c1ccccc1)[N+](=O)[O-] (stereo unspecified)	ELG1 genotoxic inconclusive, FLuc modulator 9.5µM (no result: SMN2 splice enh)
O=C(/C=C/c1ccc([N+](=O)[O-])cc1)Nc1cccnc1	ELG1 genotoxic inconclusive, SMN2 splice enh 13µM, Rab9 prom act 3.5µM, NPC1 prom act 2.8µM, FLuc modulator 5.4µM
CCC/C(=N/NC(=O)c1ccc2c(c1)OCO2)c1cccs1	SMN2 splice enh 20µM, Rab9 prom act inconclusive, FLuc modulator 16.9µM
CSc1nnc2c3ccccc3n(Cc3ccccc3)c2n1	none
CN=c1scc(-c2ccccc2F)n1/N=C/c1ccc(O)c(O)c1O	SMN2 splice enh 0.631µM, Rab9 prom act inconclusive, NPC1 prom act inconclusive, FLuc modulator 0.757µM
COc1ccc(NC(=O)CCc2nc3ccccc3c(=O)[nH]2)cc1S(=O)(=O)N1CCCCC1	none (no result: SMN2 splice enh, Rab9 prom act, NPC1 prom act, FLuc modulator)
Cc1ccccc1NCC(=O)N/N=C\c1ccc2c(c1)OCO2	FLuc modulator inconclusive
O=C1CC(SCCO)C(=O)N1c1ccc(Oc2ccccc2)cc1 (stereo unspecified)	FLuc modulator 21.3µM
Cc1ccccc1Nc1nc(-c2ccccc2)c(C(=O)Nc2cccnc2)s1	FLuc modulator 15µM
COc1ccc([C@H]2C(C(=O)O)=C[C@@H](C(C)(C)C)N2S(=O)(=O)c2ccc(C)cc2)cc1OC	none (no result: SMN2 splice enh, Rab9 prom act, NPC1 prom act, FLuc modulator)
CC(=O)Nc1ccc(NC(=O)CSc2nnc(NC(=O)c3ccc(Br)o3)s2)cc1	FLuc modulator 2.13µM (no result: SMN2 splice enh)
CC(NC(=O)c1cc(COc2c(F)cccc2F)on1)c1cnn(-c2ccccc2)c1 (stereo unspecified)	Rab9 prom act inconclusive, FLuc modulator 17µM (no result: SMN2 splice enh)
C/C(=N\NC(=O)c1ccccc1NC(=O)c1ccc(Cl)cc1)c1ccncc1	Rab9 prom act inconclusive, NPC1 prom act inconclusive, FLuc modulator 0.027µM
Cc1ccc(Cn2nnc3c(=O)[nH]c(C4CCCN(S(=O)(=O)c5ccccc5)C4)nc32)cc1 (stereo unspecified)	ELG1 genotoxic 21µM
O=[N+]([O-])c1ccc(/C=N/Nc2nc3ccccc3o2)cc1	ELG1 genotoxic inconclusive, Rab9 prom act 2µM, NPC1 prom act 2µM (no result: SMN2 splice enh)
O=C(Nc1cccnc1Cl)c1noc2c1CCc1ccccc1-2	Rab9 prom act 3.2µM, NPC1 prom act 2.5µM, FLuc modulator inconclusive (no result: SMN2 splice enh)
Oc1cc2c(cc1O)C(c1ccccc1)CNCC2 (stereo unspecified)	none (no result: ELG1 genotoxic, FLuc modulator)
COc1ccccc1C(=O)NNC1=NS(=O)(=O)c2ccccc21	FLuc modulator inconclusive (no result: SMN2 splice enh)
CCOC(=O)c1sc(NC(=O)c2ccc3nc[nH]c3c2)nc1C	ELG1 genotoxic inconclusive, FLuc modulator 5.36µM (no result: SMN2 splice enh)
O=C(O)c1cc(N/N=C/c2cccs2)ccc1Cl	ELG1 genotoxic inconclusive, SMN2 splice enh 11.2µM, Rab9 prom act inconclusive, NPC1 prom act inconclusive, FLuc modulator 9.53µM
CCc1ccccc1NC(=O)c1ccc2c(c1)N(Cc1cc(C)ccc1C)C(=O)c1ccccc1S2(=O)=O	none (no result: ELG1 genotoxic, Rab9 prom act, NPC1 prom act)
N/C(=N\OC(=O)c1ccc(Br)cc1)c1ccccc1	ELG1 genotoxic inconclusive, SMN2 splice enh inconclusive, Rab9 prom act 2.82µM, NPC1 prom act 3.16µM, FLuc modulator 0.213µM
CCOc1cc(C2c3c(n[nH]c3C)C(=O)N2c2ccc(C)cc2)ccc1O (stereo unspecified)	none
O=C(O)c1ccncc1.O=C(O)c1ccncc1.[Cl][Pt]([Cl])([Cl])[Cl]	none (no result: ELG1 genotoxic, Rab9 prom act, NPC1 prom act, FLuc modulator)
O=C(/C=C\c1ccc(-c2cccc([N+](=O)[O-])c2)o1)N1CCOCC1	ELG1 genotoxic inconclusive, Rab9 prom act 3.5µM, NPC1 prom act inconclusive, FLuc modulator inconclusive (no result: SMN2 splice enh)
O=C(NCCCN1CCOCC1)c1cc(-c2ccccc2)nc2ccccc12	none (no result: SMN2 splice enh)
